# Reference: PubChem BioAssay (NCI)
# About 83,000 compounds went through this panel and 20% of them were active in at least one assay; those are over-represented in the sample as a whole.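 Cells were grown in 96-well plates and exposed to the test compound at a single concentration for 48 hours; results are reported as percent growth, with values below 10 considered active.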 Values without a mark were called inactive. Activity calls are given as the source filed them.
# Tested on: HL-60(TB) leukemia
# Test: NCI-60 one-dose screen, 48 h (100 = growth as untreated, 0 = no growth, -100 = all killed)
# Conditions: 10 µM unless noted
row,SMILES,growth
1,N#Cc1c(NC(=O)c2ccco2)[n+]([O-])c2cc(Cl)c(Cl)cc2[n+]1[O-],91.8%
2,CC(=O)OC[C@H]1OC(Sc2sc(C(=O)c3ccc(Br)cc3)c(N)c2-c2nc3ccccc3s2)[C@H](OC(C)=O)[C@@H](OC(C)=O)[C@H]1OC(C)=O (stereo not given in full),105%
3,Nc1nccc2c1ccn2-c1ccc(NC(=O)c2ccc(N3CCOCC3)c(C(F)(F)F)c2)cc1,-4.36% (active)
4,COc1cc(-c2cc(/C=C/C(=O)c3ccc(F)c(F)c3)[nH]n2)cc(OC)c1OC,82.6%
5,COc1cc2c(cc1[N+](=O)[O-])-c1ccc([N+](=O)[O-])cc1/C2=N\O,89.5%
6,CCCn1c2cc(OCc3cn(-c4ccc(Cl)cc4)nn3)ccc2c2ccnc(C)c21,-51.4% (active)
7,CC/C=C\C[C@@H](O)C/C=C1/C(=O)C=C[C@H]1C/C=C\CCCC(=O)OC,-15.6% (active)
8,O=C(Nc1ccc(NCCN2CCOCC2)nc1)c1ccc([N+](=O)[O-])cc1,127%
9,COc1ccc(C(=O)/C=C/c2ccc(N3CCCCC3)cc2)cc1OC,78.9%
10,O=C(Nc1cn[nH]c1-c1nc2ccc(CN3CCOCC3)cc2[nH]1)NC1CC1,-27.1% (active)
11,C=CC(=O)Nc1cccc(Nc2nc(Nc3ccc(OCCOC(F)F)cc3)ncc2F)c1,19.8%
12,CCc1nn2c(-c3cc(OC)c(OC)c(OC)c3)c(-c3cc(OC)c(OC)c(OC)c3)nc2s1,59.3%
13,CCCCc1oc2ccccc2c1C(=O)c1cc(I)c(OCCN(CC)CC)c(I)c1,-62.9% (active)
14,COc1ccc(C(=O)c2cc(C)c(OC)c(C)c2)c(OC)c1N(C(=O)CCl)C(=O)CCl,-42.3% (active)
15,CCOC(=O)C1CN(Cc2ccccc2)C(=O)C1=O (stereo not given),7.35% (active)
16,O=C(CCc1nnc2sc(/C=C\c3ccccc3)nn12)c1nc2ccccc2[nH]1,99.8%
17,Oc1ccc(N=Cc2ccccc2O)cc1,63.3%
18,O=C1NC(=O)C(Cc2ccc(OCc3ccc(-c4cc(F)c(F)c(F)c4)cc3)cc2)S1 (stereo not given),106%
19,Cc1ccc2[nH]c(=O)c3c(c2c1)Oc1ncn2nc(-c4ccco4)nc2c1C3c1ccc(Cl)cc1 (stereo not given),96.8%
20,O=C(Nc1ccc(Oc2cccc(Cl)c2)c(Cl)c1)c1cccnc1,6.06% (active)

row,SMILES,growth
1,CCOC(=O)N/N=C\C(C)=N\NC(=O)OCC,92.9%
2,CCCCC1=C(Br)C(=O)c2nc(C)ccc2C1=O,77%
3,CC1=CN2C(=O)C3C4=C(CCCC4)SC3N=C2CN1c1c(C)cccc1C (stereo not given),-9.4% (active)
4,CCOC(=O)c1cnc2c(C)cccc2c1Nc1ccc(C(C)=O)cc1,-43.5% (active)
5,Cc1cn(-c2cc(NC(=O)c3ccc(C)c(Nc4nccc(-c5cccnc5)n4)c3)cc(C(F)(F)F)c2)cn1,53.3%
6,Cc1cccc(OCC(O)CN2CCN(c3ccc(Cl)cc3)CC2)c1 (stereo not given),97.9%
7,CC1(C)CCCC2=C1C(=O)N(SC(Cl)(Cl)Cl)C2=O,76.1%
8,COc1cc(C(=O)/C=C/c2cc(C(=O)c3cc(OC)c(OC)c(OC)c3)ccc2OC)ccc1N,3.92% (active)
9,CCCCc1ccc(NS(=O)(=O)c2cc3c4c(c2)CCN4C(=O)CC3)cc1,-23.6% (active)
10,C=CCn1c(SCC(=O)Nc2ccc(C(=O)/C=C/c3cc(OC)c(OC)c(OC)c3)cc2)nnc1-c1cc(-c2ccc(S(N)(=O)=O)cc2)nc2ccccc12,57.5%
11,C#CCNC(=S)N/N=C(\C)c1ccccn1,-18.6% (active)
12,COc1ccc2oc(=O)cc(Cn3cc(Cn4cnc5c4c(=O)n(C)c(=O)n5C)nn3)c2c1,107%
13,O=C1C=CC(O)=CC1=P(c1ccccc1)(c1ccccc1)c1ccccc1,97.8%
14,O=[N+]([O-])c1cc([N+](=O)[O-])c(NN=C(c2ccc(O)cc2)c2ccc(O)cc2)cc1Cl,12.7%
15,COc1ccc(C2CC(c3cccs3)=NN2c2ccc(S(N)(=O)=O)cc2)cc1 (stereo not given),73.7%
16,COc1cc(/C=C(\C#N)C(=O)c2ccccc2)ccc1OCc1ccccc1,103%
17,C=C(C)[C@@H]1CC[C@]2(COC(=O)c3ccccc3C(=O)O)CC[C@]3(C)[C@H](CC[C@@H]4[C@@]5(C)CCCNC(C)(C)[C@@H]5CC[C@]43C)[C@@H]12,6.45% (active)
18,COC1OCC(OS(=O)(=O)c2ccc(C)cc2)C(OC(=O)c2ccccc2)C1OC(=O)c1ccccc1 (stereo not given),25.4%
19,NC(CCC(=O)NC(CS)C(=O)NCC(=O)O)C(=O)O (stereo not given),73.1%
20,COc1cc(-c2cc(-c3nc4ccc(F)cc4[nH]3)[nH]n2)cc(OC)c1OC,-35% (active)
